# Screens (PubChem)
# D1 mod: allosterically modulates the human D1 dopamine receptor; P21728; HEK293 D1, CRE-luciferase, dopamine EC30 potentiation; actives deviate in either direction; B-score at 10 µM; 5.9% of 58,000 active;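 active = luminescence count or its row- and column-corrected plate score outside the 99.7% band of the plate's sample wells, on either side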
# Target sequence (P21728 whole entry, looked up): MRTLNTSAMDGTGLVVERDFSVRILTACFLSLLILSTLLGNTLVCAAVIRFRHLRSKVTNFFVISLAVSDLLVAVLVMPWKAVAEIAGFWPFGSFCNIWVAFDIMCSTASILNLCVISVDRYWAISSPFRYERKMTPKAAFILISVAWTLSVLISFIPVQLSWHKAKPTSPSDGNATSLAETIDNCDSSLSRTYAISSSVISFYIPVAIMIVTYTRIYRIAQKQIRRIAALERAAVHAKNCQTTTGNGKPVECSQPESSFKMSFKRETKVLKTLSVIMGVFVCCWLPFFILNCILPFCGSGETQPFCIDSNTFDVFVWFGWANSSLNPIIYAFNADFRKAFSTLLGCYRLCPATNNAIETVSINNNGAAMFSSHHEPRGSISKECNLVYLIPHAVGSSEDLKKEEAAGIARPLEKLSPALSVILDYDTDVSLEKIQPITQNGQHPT
# PKA inh: PKA (human) kinase inhibition; inhibition, % at 6 µM; PKA Kemptide phosphorylation, Kinase-Glo ATP luminescence; 0.1% of 65,000 active;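 active = inhibition above the screen-wide mean inhibition plus 3 SD, cut at about 21% in these data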
# DAT uptake mod: changed human dopamine transporter uptake under cocaine IC80; LLC-PK1 hDAT cells, [14C]-dopamine uptake with cocaine IC80; actives deviate in either direction; B-score at 10 µM; Q01959; 1.3% of 110,000 active;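 active = Z score or B-score, a plate-position-corrected score, falls beyond the plate's 99.7% confidence bounds, in either direction; inactive = both scores lie inside the 99.7% bounds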;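 note: scored against the spread of the other compound wells on the same plate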
# ROCK2 blocker: blocks human Rho kinase 2 activity. inhibition, % at 6 µM. purified ROCK2, Kinase-Glo ATP depletion luminescence. 0.35% of 60,000 active. O75116;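 active = inhibition above the screen-wide mean inhibition plus 3 SD, cut at about 18% in these data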;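 note: plate controls were DMSO wells for no effect and Y-27632 control wells after no-enzyme background subtraction for full effect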
# Numbers without * were called inactive; · = no result given; ! = not confirmed by another sample. This excerpt belongs to a sample that is enriched for hits.
SMILES,D1 mod,PKA inh,DAT uptake mod,ROCK2 blocker
O=C(CCn1c(=O)c2sccc2n(CC(=O)OCc2ccccc2)c1=O)NCc1ccccc1,·,·,-0.00928,·
CCCc1cc2c(=O)c(-c3ccc4c(c3)OCCO4)coc2cc1OC(=O)c1ccco1,·,·,-0.604,·
Cc1ccc(-n2c(SCC(=O)OC(C)C)nnc2-c2ccncc2)cc1,0.107,1.6,0.428,1.9
O=C1CCCC2=C1C(c1ccc(Cl)cc1)C1C(=O)c3ccccc3C1=N2 (stereo not given),·,·,2.6*,·
O=C(O)C(c1ccccc1)C1(O)CCCC1 (stereo not given),·,10.3,1.75*,7.1
N#CC1=C(Nc2ccccc2)SC=C(c2ccc(Br)cc2)N=C1N1CCOCC1,·,·,-6.21*,·
Cc1noc(C)c1COc1ccc(C(=O)OCC(=O)NC2CCCCC2C)cc1 (stereo not given),·,·,0.391,·
Cc1nnc(SC(=O)N2c3ccccc3Sc3ccccc32)s1,-3.26*,10.4,-0.0417,3.9
COc1ccc(N2CCN(C(=O)NC34CC5CC(CC(C5)C3)C4)CC2)cc1,·,·,-7.62*,·
C=CCOC(=O)C1=C[C@@H](c2ccc3c(c2)OCO3)C[C@@H](OCc2ccc(CO)cc2)O1,·,·,-0.514,·
COC(=O)c1cc(OC)c(OC)cc1NC(=O)c1c(C)noc1C,0.192,2.8,·,2.1
CCn1cc(C(=O)NCc2ccco2)c(=O)c2cc(S(=O)(=O)N3CCCCCC3)ccc21,0.784,7.3,1.18,5.5
O=C(Nc1cccc2nsnc12)C1CC(=O)N(c2ccccc2)C1 (stereo not given),-0.126,-9.5,-1.41,-1.8
Cc1cccc(C)c1NC(=O)CSc1nnc(-c2ccco2)c(-c2ccco2)n1,·,·,0.385,·
O=C(/C=C/c1ccccc1)NC(NC(=S)Nc1cccc(Cl)c1)C(Cl)(Cl)Cl (stereo not given),·,·,-7.3*,·
O=C(Nc1nnc(-c2ccc(F)cc2)o1)c1ccco1,-0.846,-4.0,-2.1,0.4
NCCCC[C@H]1CN=C(N)N1CCCCC1CCCCC1,·,·,-1.27,·
Cc1ccc(C2C3CN(C(C)C)CC=C3C(C#N)=C(N)C2(C#N)C#N)cc1 (stereo not given),-3.14*,4.1,·,4.2
Cc1ccc(-c2cc3c(nn2)-c2ccccc2C3=O)cc1,-5.67*,-35.5,·,-44.6
CCc1ccc(C(=O)COC(=O)c2cnccn2)cc1,·,·,-0.29,·
CCN1CCN(C(=O)c2cnn3c(C(F)F)cc(-c4ccc(C)cc4)nc23)CC1,·,2.2,-0.0137,·
CCCCOc1ccc(-c2nnn(CC(=O)c3c[nH]c4ccccc34)n2)cc1,·,·,1.26,·
CCN1CCN(C(=O)CCCCCn2c(=O)[nH]c3cc(C(=O)OC)ccc3c2=O)CC1,-0.148,1.5,0.177,3.4
Cc1ccccc1C(=O)NC1CCN(CC(=O)Nc2nccs2)CC1,-1.04,5.2,-0.581,2.5
O=C(Nc1ccccc1)Nc1cccc(Cl)c1,·,·,-0.748,·
SMILES,D1 mod,PKA inh,DAT uptake mod,ROCK2 blocker
Cc1ccc2[nH]c3c(NCc4ccco4)ncnc3c2c1,-3.64*,5.7,1.61,4.8
COc1ccc(-c2cc(C(F)F)n3ncc(C(=O)N4CCCCC4)c3n2)cc1,·,·,2.58*,·
OCC1(O)OC[C@@H](O)[C@H]1O (stereo not given in full),·,·,-0.934,·
O=C(O)CCCn1nc(-c2ccccc2)c2ccccc21,·,-4.1,0.567,-2.0
O=c1/c(=C/c2ccccn2)sc2nc3ccccc3n12,-3.83*,-0.4,·,0.6
O=C(c1cccc(-c2nnc(-c3ccccc3)o2)c1)N1CCCCCC1,·,·,1.2,·
CC(C)Cc1nnc(NS(C)(=O)=O)s1,·,·,-7.83*,·
Cc1cc2nc3n(c2cc1C)CC1CC(C(=O)NCc2ccco2)N(C)C31 (stereo not given),·,·,-0.432,·
Cn1c(=O)cc(OCC(=O)NCCCN2CCN(c3ccccc3F)CC2)c2ccccc21,0.559,3.3,-0.42,6.7
O=C(NCCCc1ccccc1)c1ccccc1O,-0.626,·,1.12,·
CCCCCCC(c1c(C)n(C)n(-c2ccccc2)c1=O)c1c(C)n(C)n(-c2ccccc2)c1=O,-0.631,-1.4,3.17*,0.2
COc1ccc(C)cc1-n1nnnc1SCc1csc(C)n1,0.741,7.5,-8.25*,0.5
COC(=O)c1ccc2c(=O)n(CCCCCC(=O)N3CCN(c4ccccc4)CC3)c(=O)[nH]c2c1,-0.691,8.6,-8.31*!,4.0
Cc1ccccc1-c1cc2c(nn1)-c1ccccc1C2=O,·,·,-1.35,·
CCN(CC)S(=O)(=O)c1cccc(C(=O)Nc2nc3cc4c(cc3s2)OCCO4)c1,·,2.1,0.0885,2.3
CN(C)c1ccc(C=Nc2cnn(C)c2C(N)=O)cc1,·,-5.1,1.76*,-1.8
COc1ccc(-c2csc(N3C(=N)SCC3=O)n2)cc1,·,·,1.85*,·
COC(=O)[C@@H]1C[C@@]2(O)[C@@H](O)[C@@H](O)[C@@H](O)C[C@H]2N1C/C=C/c1ccccc1,·,·,-1.01,·
CCCCN(C)C(=O)CSc1nc(NCc2ccc(OC)cc2)c2ccccc2n1,·,·,2.47*,·
Cn1nc(-c2ccc(Cl)cc2)c2cc(C(=O)NCCN3CCOCC3)sc21,-0.752,-1.1,2.61*,2.7
Cc1cc2ncn(C(=O)N3CCCCCC3)c2cc1C,·,·,1.48,·
CCOC(=O)CNc1c(-c2ccc(O)cc2)nc2ccc(Cl)cn12,-4.4*,9.4,0.544,6.6
COc1ccc(N2CCN(CCNC(=O)CCCn3c(=O)[nH]c4cc(Cl)ccc4c3=O)CC2)cc1,-1.98,-2.8,-1.14,·
O=C(NC1CCCCC1)c1ccc2c(c1)S(=O)(=O)c1ccccc1C2=O,·,·,-0.00735,·
CC(C)(C)OC(=O)CNC(=O)c1[nH]cnc1C(=O)Nc1ccc(Cl)cc1,·,·,-0.164,·
SMILES,D1 mod,PKA inh,DAT uptake mod,ROCK2 blocker
CC(=O)Nc1ccc(S(=O)(=O)N2CCc3ccccc3C2)cc1,·,·,-8.79*,·
c1ccc(-c2noc(-c3cccnc3)n2)nc1,-4.07*,-9.7,0.00798,-37.6
CC(NC(=O)CN1CCC(C(N)=O)CC1)c1ccccc1 (stereo not given),-0.00296,8.6,-8.07*,1.4
O=C1NC(O)(c2ccccc2)Oc2ccccc21 (stereo not given),·,·,-0.172,·
Cc1cc(C)n2cc(CSc3nc4cc(Cl)ccc4o3)nc2n1,2.13,3.4,4.04*,-4.1
CC1(C)CC(=O)C2=C(C1)N(c1cccc(O)c1)C1=C(C2)C(=O)CC(C)(C)C1,5.55*,1.2,-0.629,-0.9
c1ccc(-c2noc(-c3ccc4c(c3)OCO4)n2)nc1,-8.26*,-34.8,0.323,-44.2
COc1ccc(C(=O)NC(NC(=S)Nc2ccc(S(N)(=O)=O)cc2)C(Cl)(Cl)Cl)cc1 (stereo not given),·,·,-2.29*,·
Cc1cc(C(=O)NCCN2CCN(c3cccc(Cl)c3)CC2)n(-c2ccccc2)n1,-3.18*,2.4,-0.188,0.2
CCOc1ccc2nc(SCC(=O)N3CCN(C(=O)c4ccco4)CC3)sc2c1,·,·,-1.73*,·
CCOc1ccc(-n2cc(C(=O)N3CCCCCC3)c3cc(OC)c(OC)cc3c2=O)cc1,-1.18,11.4,2.86*,5.6
O=C(CSc1nc2ccccc2s1)N1CCN(C(=O)c2ccco2)CC1,0.476,-2.5,0.931,3.3
CN(C1CCCCC1)S(=O)(=O)c1ccc(-n2cnnn2)cc1,0.867,-10.8,-0.0234,-5.3
